The results in this text go back to PubChem BioAssay (NCI).

The nature of assay [1]: NCI Yeast Anticancer Drug Screen. Data for the rad50 strain (AID 155).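 Further: 0% = growth of vehicle-only cultures of the same strain.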 The settings on record: S. cerevisiae rad50 strain growth inhibition; at 50.0 µM; hits give high values. The essentials:
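Relative growth inhibition (compound vs vehicle) was measured in yeast with a defined repair-gene alteration.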

Assay [2] in a line: NCI Yeast Anticancer Drug Screen. Data for the mec2-1 strain (AID 157). Particulars: S. cerevisiae mec2-1 strain, at 50.0 µM, hits give high values. Summed up: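 Cells of the genetically defined mec2-1 yeast strain are incubated with test compound. Inhibition of growth is calculated against vehicle-treated controls.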
A short description of assay [3]: NCI Yeast Anticancer Drug Screen. Data for the sgs1 mgt1 strain (AID 161).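 Further: 0% = growth of cultures given vehicle only.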 Particulars: S. cerevisiae sgs1 mgt1 strain, at 50.0 µM, hits give high values. The essentials: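 Mutant yeast exposed to compound; growth scored against vehicle-only wells.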
Assay [4] in a line: NCI Yeast Anticancer Drug Screen. Data for the cln2 rad14 strain (AID 165).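 Further: 0% = growth equal to vehicle treated cultures.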 Particulars: S. cerevisiae cln2 rad14 strain, at 50.0 µM, hits give high values. The essentials: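 The screen exposed genetically defined yeast (cln2 rad14) to test compounds and scored growth inhibition relative to vehicle-treated controls.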
The nature of assay [5]: NCI Yeast Anticancer Drug Screen. Data for the bub3 strain (AID 167). Particulars: S. cerevisiae bub3 mutant strain, at 50.0 µM, hits give high values. The essentials: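 Screening used yeast with an engineered genetic alteration affecting cell cycle control. Compound-exposed cultures were compared with vehicle cultures, and reduced growth was taken as inhibition.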
Assay [6] in a line: NCI Yeast Anticancer Drug Screen. Data for the mlh1 rad18 strain (AID 175). The settings on record: S. cerevisiae mlh1 rad18 strain growth inhibition; at 50.0 µM; hits give high values. Summed up:
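Compound-treated yeast growth, normalised to vehicle controls. Strain bears defined DNA repair mutations.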

The panel holds about 79,000 compounds, 15% with a hit somewhere; the sample as a whole holds those more often. A number with no mark means an inactive call. The source made the active and inactive calls. No stated cut-off is given here; in the data, active means growth inhibition above about 70%; inactive means the rest.

On to `CN(C)c1nc(=Nc2ccc3c(c2)OCO3)ss1`, for which the growth inhibition in assay [1] is 30.5%; in assay [2], 24.4%; in assay [3], 54%; in assay [4], 34.1%; in assay [5], 16.9%; in assay [6] it was 50.2%.
Turning to `CC(C)OP(=O)(OC(C)C)/C(F)=N/Nc1ccc([N+](=O)[O-])cc1`, the growth inhibition in assay [1] was 36%; in assay [2], 11.3%; in assay [3], 23.1%; in assay [4], -3.85%; in assay [5], -6.15%; in assay [6], 6.25%.
As to `CCOC(OCC)c1ccccc1C`, the growth inhibition in assay [1] is 27.9%; in assay [2] it was 9.3%; in assay [3], 8.25%; in assay [4], -36.5%; in assay [5], 15.2%; in assay [6], 20.4%.
As for `O=S(=O)(Cc1ccccc1)CC(Br)CBr` (stereo not given), the growth inhibition was 82.9% (active) in assay [1]; 97.2% (active) in assay [2]; 96.1% (active) in assay [3]; 27.4% in assay [4]; 95.2% (active) in assay [5]; 97.2% (active) in assay [6].
Regarding `c1ccc(-c2cc3nc4ccccc4nc3o2)cc1`, the growth inhibition in assay [1] was -6.65%; in assay [2], -10.6%; in assay [3] it was -13%; in assay [4] it was 1.6%; in assay [5] it was 2.15%; in assay [6], -4.4%.
As to `O=C(CC(CC(=O)Oc1c(Br)cc(Br)cc1C(=O)O)C(=O)Oc1c(Br)cc(Br)cc1C(=O)O)Oc1c(Br)cc(Br)cc1C(=O)O`, the growth inhibition in assay [1] was -17.4%; in assay [2], -23.4%; in assay [3], -10%; in assay [4] it was 8.7%; in assay [5] it was -24%; in assay [6] it was -5.6%.
As to `COc1cc2c3c(c1)[nH]c(=S)n3C(=O)CS2`, the growth inhibition was -18.9% in assay [1]; -30.1% in assay [2]; -57.4% in assay [3]; -16.7% in assay [4]; -18.7% in assay [5]; -40.9% in assay [6].
For `O=C(CCCCCCCCC(=O)c1ccc2ccccc2c1O)c1ccc2ccccc2c1O`, the growth inhibition in assay [1] was -24.4%; in assay [2] it was -22.1%; in assay [3], -12.8%; in assay [4], 15%; in assay [5], -10.4%; in assay [6] it was -11.8%.
Take `Cc1ccc(NC(=S)SCc2ccc(Cl)c(Cl)c2)cc1Br`: the growth inhibition is 29.3% in assay [1]; -6.45% in assay [2]; 10.2% in assay [3]; 15% in assay [4]; 0.3% in assay [5]; 13.8% in assay [6].
As to `CCCc1[nH]nc(CCC(=O)N(Cc2ccccc2)Cc2ccccc2)c1CC`, the growth inhibition in assay [1] is -6.65%; in assay [2], -26.4%; in assay [3], 11.6%; in assay [4] it was 2.3%; in assay [5], -7.9%; in assay [6], -18.1%.
Turning to `O=C1/C(=C/c2ccccc2)CN(C(=O)CCN2CCOCC2)C/C1=C\c1ccccc1`, the growth inhibition in assay [1] is 34.2%; in assay [2], 7.15%; in assay [3], 73% (active); in assay [4], 31.6%; in assay [5] it was 66.8%; in assay [6] it was 86.8% (active).
Turning to `CSc1nc2c(N)ncnc2n1C`, the growth inhibition in assay [1] is 11.4%; in assay [2], 1.4%; in assay [3], 9.55%; in assay [4] it was 27.7%; in assay [5], 8.15%; in assay [6], 36.8%.
Consider `CCC(C)OC(=O)C1C(=O)CC(c2ccccc2)C1c1ccccc1` (stereo not given), for which the growth inhibition in assay [1] is -2.2%; in assay [2] it was -8.4%; in assay [3] it was -4.8%; in assay [4] it was -1.45%; in assay [5] it was 3.4%; in assay [6] it was -6.35%.
For the compound `NC(=O)C[n+]1cccc(C(=O)Nc2ccccc2)c1`, the growth inhibition in assay [1] was 17.4%; in assay [2], 4.45%; in assay [3] it was 7.25%; in assay [4], -43.2%; in assay [5], 23.2%; in assay [6] it was 10.7%.
For `C=C1CCc2occ(C)c2C2C1C1=C(CC(C)C1=O)C1OC12C` (stereo not given), the growth inhibition in assay [1] was 14.9%; in assay [2], 11.1%; in assay [3], -2.75%; in assay [4], -22.8%; in assay [5], 12.4%; in assay [6], 10.2%.
Turning to `CCOC(=O)Cc1n[nH]c(=O)c2ccccc12`, the growth inhibition in assay [1] was -21.6%; in assay [2], 1.4%; in assay [3], 1.2%; in assay [4] it was -21.4%; in assay [5] it was -21.8%; in assay [6] it was -6.95%.
`CC1(CO)CCCC2(C)C3=CC(=O)CCC3CCC12` (stereo not given): the growth inhibition was -6.7% in assay [1]; -1.9% in assay [2]; -12.8% in assay [3]; -0.35% in assay [4]; -8.95% in assay [5]; -3.15% in assay [6].
As to `COc1ccccc1/C=C1/C(=O)ON=C1C`, the growth inhibition in assay [1] was 0.05%; in assay [2], -21.1%; in assay [3] it was -11.9%; in assay [4] it was 9.6%; in assay [5], -17.1%; in assay [6], -18.5%.
`[Cl][Pt+2][Cl].[NH-]CC1(C[NH-])CCC1`: the growth inhibition in assay [1] was 1.1%; in assay [2], 1.5%; in assay [3], 9.2%; in assay [4] it was 9%; in assay [5] it was -18.9%; in assay [6], -40%.
As to `NC(=S)NNC(=O)CCC(=O)Nc1ccccc1Cl`, the growth inhibition in assay [1] is -0.15%; in assay [2], -2.3%; in assay [3], -11.8%; in assay [4] it was 37.2%; in assay [5] it was -3.95%; in assay [6], 6.65%.
